According to PubChem BioAssay (NCI):
This is part of a sample that, as a whole, favours compounds with a hit. Of some 83,000 tested, about 20% had one in any assay.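 48-hour exposure, single concentration, 96-well plates; percent growth endpoint where 0 means no net growth. Active: below 10.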 Activity calls are given as the source filed them.

Assays:
Test in all cases: NCI-60 one-dose screen, 48 h (100 = growth as untreated, 0 = no growth, -100 = all killed)
Details in all cases: 10 µM unless noted
T-47D breast = tested on: T-47D breast
BT-549 breast = tested on: BT-549 breast
MDA-MB-435 melanoma = tested on: MDA-MB-435 melanoma
SW-620 colon = tested on: SW-620 colon
MCF7 breast = tested on: MCF7 breast
HCT-116 colon = tested on: HCT-116 colon
HCC-2998 colon = tested on: HCC-2998 colon
KM12 colon = tested on: KM12 colon

Measured: growth

CC(O)c1cc2ccccc2c(=O)o1 (stereo not given)
inactive: T-47D breast 104% | BT-549 breast 105% | MDA-MB-435 melanoma 96.3% | SW-620 colon 98.9% | MCF7 breast 91.5% | HCT-116 colon 108% | HCC-2998 colon 99.9% | KM12 colon 106%

COc1ccc(/C=C/C(=O)c2cccc(NC(=O)CSc3nc4ccccc4c(=O)n3-c3ccccc3)c2)cc1OC
inactive: T-47D breast 88.2% | BT-549 breast 115% | MDA-MB-435 melanoma 101% | SW-620 colon 94.1% | MCF7 breast 69.2% | HCT-116 colon 86.2% | HCC-2998 colon 111% | KM12 colon 95.9%

CCOc1ccccc1NC1=C(Cl)C(=O)c2nc(C)ccc2C1=O
inactive: BT-549 breast 44.4% | HCC-2998 colon 20.3% | KM12 colon 60.8%
active: T-47D breast -40% | MDA-MB-435 melanoma -85.7% | SW-620 colon -66.7% | MCF7 breast -59.7% | HCT-116 colon -79.4%

CS(=O)(=O)c1ccc(-c2nn(-c3ccccc3)cc2/C=N/NC(=O)c2nc(N)n[nH]2)cc1
inactive: T-47D breast 101% | BT-549 breast 103% | MDA-MB-435 melanoma 91.9% | SW-620 colon 88.4% | MCF7 breast 88.3% | HCT-116 colon 94.8% | HCC-2998 colon 117% | KM12 colon 94.7%

NC(N)=Nc1ccc(Oc2cccc(Nc3ccc(Br)c(C(F)(F)F)c3)c2)cn1
inactive: T-47D breast 12.9%
active: BT-549 breast -2.65% | MDA-MB-435 melanoma -89.1% | SW-620 colon -79% | MCF7 breast -56.8% | HCT-116 colon -64.8% | HCC-2998 colon -85.6% | KM12 colon -72.5%

O=C(NNc1nc2cc(F)c(F)cc2n2cccc12)c1cnccn1
inactive: T-47D breast 13.6% | BT-549 breast 43.7% | MDA-MB-435 melanoma 37.1% | SW-620 colon 27.4% | MCF7 breast 14% | HCT-116 colon 17.5% | HCC-2998 colon 40.9% | KM12 colon 22.3%

COc1ccc(OC)c(-c2nc(SCC(=O)c3ccc(Br)cc3)nc(Nc3ccc(S(N)(=O)=O)cc3)c2C#N)c1
inactive: T-47D breast 71.1% | BT-549 breast 49.4% | SW-620 colon 36% | MCF7 breast 28.9% | HCT-116 colon 15.4% | HCC-2998 colon 70.9% | KM12 colon 20.9%
active: MDA-MB-435 melanoma -18.6%

CS(=O)(=O)Nc1cc(-c2ccc3ncc(C#N)c(NCc4ccccc4O)c3c2)cnc1Cl
inactive: T-47D breast 13% | KM12 colon 10%
active: BT-549 breast -10% | MDA-MB-435 melanoma 5.99% | SW-620 colon 9.16% | MCF7 breast 1.5% | HCT-116 colon 2.58% | HCC-2998 colon -1.75%

Nc1nc(N)c2c(n1)NC(c1ccc(Cl)cc1)CC(c1ccc(Nc3nc(NCCO)nc(N4CCOCC4)n3)cc1)=N2 (stereo not given)
inactive: T-47D breast 74.8% | BT-549 breast 71% | MDA-MB-435 melanoma 81.7% | SW-620 colon 79.4% | MCF7 breast 41.9% | HCT-116 colon 57.3% | HCC-2998 colon 108% | KM12 colon 65.3%

COc1ccc(C(=O)CSc2nc3c(c(Nc4ccc(S(N)(=O)=O)cc4)n2)CCCC3)cc1
inactive: T-47D breast 71.3% | BT-549 breast 127% | MDA-MB-435 melanoma 103% | SW-620 colon 86.4% | MCF7 breast 97.8% | HCT-116 colon 93% | HCC-2998 colon 97.6% | KM12 colon 73.7%

O=[N+]([O-])c1cc(/C=N/Nc2nc(N/N=C/c3ccc(Cl)c([N+](=O)[O-])c3)nc(N3CCCCC3)n2)ccc1Cl
active: MCF7 breast 0.909% | KM12 colon 5.45%
inactive: T-47D breast 48.2% | BT-549 breast 97.9% | MDA-MB-435 melanoma 92.3% | SW-620 colon 63.7% | HCT-116 colon 22% | HCC-2998 colon 67.4%

CC[C@H](CO)Nc1ccc2ncc(C#Cc3cncc(C(=O)Nc4ccc(CN5CCN(C)CC5)c(C(F)(F)F)c4)c3)n2n1
active: T-47D breast -69.5% | BT-549 breast -97.4% | MDA-MB-435 melanoma -91.4% | SW-620 colon -50.8% | MCF7 breast -73.1% | HCT-116 colon -94.3% | HCC-2998 colon -59.4% | KM12 colon -61.9%

Cn1ccnc1C(=O)/C=C/c1ccc(NC(=O)c2ccc(F)cc2)cc1
active: HCT-116 colon 8.87%
inactive: T-47D breast 22.5% | BT-549 breast 69.4% | MDA-MB-435 melanoma 43.1% | SW-620 colon 14.8% | MCF7 breast 18% | HCC-2998 colon 39.5% | KM12 colon 24.8%

COc1cc2nc(Cl)nc(Nc3cccc(C4=Nc5c(N)nc(N)nc5NC(c5ccc(Br)cc5)C4)c3)c2cc1OC (stereo not given)
inactive: T-47D breast 85.1% | BT-549 breast 87.8% | MDA-MB-435 melanoma 47.4% | SW-620 colon 46.5% | MCF7 breast 39.3% | HCC-2998 colon 41.5% | KM12 colon 24.3%
active: HCT-116 colon -10.5%

CCOP(=O)(OCC)OC[C@]12CCC(C)(C)C=C1[C@H]1CC[C@@H]3[C@@]4(C)CC[C@H](OP(=O)(OCC)OCC)C(C)(C)[C@@H]4CC[C@@]3(C)[C@]1(C)CC2
inactive: T-47D breast 13.5%
active: BT-549 breast -20.2% | MDA-MB-435 melanoma -38.4% | SW-620 colon -48.4% | MCF7 breast -47.5% | HCT-116 colon -59.8% | HCC-2998 colon -50.9% | KM12 colon 3.6%
